Screening data as filed in PubChem BioAssay.
The entries come from a sample that favours hits as a whole.
Pf Dd2 inh = inhibitors of Plasmodium falciparum Dd2 growth; 120,000 tested, 4.3% active; P. falciparum Dd2 growth, SYBR Green, 72 h; AID 1347417; Potency, µM (highest dose often 28.9 µM), without a hit: at the top dose activity, negative = inhibition, actives largely listed as inhibitors; active = well fitted inhibition curve with a large enough effect;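 also: plate controls were DMSO vehicle for no effect and reference drug for full effect; nearly all actives have a fitted effect of over 65% in size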
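Readout: SYBR Green fluorescence, 485 nm excitation, 535 nm emission, after ~16 h lysis at 37C. Before that, Dd2-infected red cells (2.5% hematocrit) grew 72 h with compound, 29 uM top final concentration.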
Starred values were filed as active, the others as inactive; i = inactive; [ ] = remark or other dose. Potency is read from the fitted curve at half-maximal effect.

SMILES	Pf Dd2 inh
Oc1ccc(-c2nc(-c3ccccc3)c(-c3ccc(Br)cc3)[nH]2)cc1	6.3µM*
Cc1ccccc1-c1nc2cnccn2c1NCCC(=O)NC1CCCCC1	i
Cn1cnc(S(=O)(=O)N2CCC(N3CC(OCC4CC4)C34CCOCC4)CC2)c1 (stereo not drawn)	1%
Cc1cnc(-c2ccccc2)n1C1CCCN(C(=O)COc2ccc(F)cc2)C1 (stereo not drawn)	2.8µM*
Cc1noc(-c2cn(C3CCN(C(=O)c4ccco4)CC3)nn2)n1	-12%
COc1ccc(NC(=O)c2oc3ccc(S(=O)(=O)N4CCCCC4)cc3c2C)cc1Cl	11µM*
Cc1cc(C)cc(NC(=O)CCCn2nc(C)c3c(C)n(-c4ccccc4)nc3c2=O)c1	25%
CCn1cc(CN2CCCN(S(=O)(=O)c3ccccc3)CCC(=O)NCC2)c(C)n1	-18%
Cc1nc(C)c(C(=O)N2CC[C@H](CO)[C@H](NC(=O)C3CC3)C2)s1	26%
COc1ccc(C)cc1NC(=O)c1ccc2c(Cl)c3c(nc2c1)CCC3	30%
C=CCNC(=O)C(NC(=O)c1ccc2c(c1)OCO2)C1CCN(C(=O)c2ccc(OC)cc2)CC1 (stereo not drawn)	i
O=C(NC1CCCC1)N1CCCCC12Cc1ccccc1NC2=O (stereo not drawn)	-2%[44.1 µM]
CC(C)(C)c1oc(C(N)=O)cc1CN1CCC2(CCCNC2=O)C1 (stereo not drawn)	-3%
COc1cccc(CNC(=O)C(=O)Nc2ccc3nc4n(c(=O)c3c2)CCCCC4)c1	-9%
CNC(C)c1ccc(C(F)(F)F)cc1 (stereo not drawn)	15%[44.1 µM]
O=C(c1cc2ccc3cccnc3c2[nH]1)N1CCN(c2ccccc2)CC1	i
COCCCNC(=O)c1c(OCC2CC2)cc(=O)n2c1CCOCC2	-4%
CS(=O)(=O)c1ccc(CN2C[C@H](O)C[C@H]2c2nc(-c3ccc4c(c3)OCO4)no2)cc1	i
Cc1cccc(CC(=O)N2CCC(Nc3cccn4ncnc34)CC2)c1	11µM*
Cc1ccc(S(=O)(=O)c2c(Nc3ccccc3)sc(C(=O)c3ccc4c(c3)OCO4)c2N)cc1	13µM*
CC(C)N1C[C@H](O)C[C@H]1c1nnc2n1CCN(C(=O)CCc1nc3ccccc3s1)C2	6%
O=C(NCc1ccc(-c2ccc(F)cc2)o1)C1CC(=O)N(Cc2cccnc2)C1 (stereo not drawn)	-5%
CC(C)(O)CCc1cccc(C(=O)NCCNc2cccnc2)c1	-27%
Cc1ccc(S(=O)(=O)c2nc(-c3ccco3)oc2SCC(C)C)cc1	7%
COc1ccc(-n2nc(C)c([C@@H]3C=C[C@@H](NCc4ccc(N(C)C)cc4)C3)c2C)cc1	1.6µM*
SMILES	Pf Dd2 inh
Fc1ccc(CN2Cc3[nH]cnc3C[C@H]2c2nc(-c3ccc(F)c(Cl)c3)no2)cc1	11µM*
O=C(c1ccccc1F)N1CCN(c2nc3ncccc3o2)CC1	-16%[44.1 µM]
C#CCNC(=O)C[C@@H]1c2nc(NC(=O)c3ccc(C(C)(C)C)cc3)sc2C[C@@H]2[C@](C)(CO)[C@H](O)CC[C@]21C	4µM*
Cc1ccc(C2Cn3nnc(-c4nc(-c5ccccc5)no4)c3CO2)c(C)c1 (stereo not drawn)	-20%
CS(=O)(=O)c1ccc(CN2C[C@H](O)C[C@H]2c2nc(-c3cnccn3)no2)cc1	-26%[44.1 µM]
CCOC(=O)C1(Cc2ccccc2C)CCCN(Cc2cnc(C)s2)C1 (stereo not drawn)	11µM*
Cc1cc(CNC(=O)c2cc(-c3ccccc3)cc3c2OCCN3C)no1	i
COc1cccc(CCC(=O)N(C)C2CCc3nnc(C)n3CC2)c1 (stereo not drawn)	i
C[S+](=O)([O-])c1cccc(Nc2n[nH]c(C(O)c3ccccc3)n2)c1 (stereo not drawn)	3%[44.1 µM]
CC1CN(c2ccccc2C#N)C(=O)CN1C(=O)c1ccc2c(c1)OCCO2 (stereo not drawn)	2%
Cc1ccccc1CCC1CCCNC1 (stereo not drawn)	11µM*
CC(C)CCN1C(=O)CC[C@]2(C(=O)NCc3ccncc3)CCCC[C@@H]12	10%
CC1CCN(c2nc3c(S(=O)(=O)c4ccc(Cl)cc4)nnn3c3ccsc23)CC1	22%
CCCOc1ccc(-c2nn(-c3ccccc3)cc2C2NC(=O)NC(C)=C2C(=O)OC)cc1C (stereo not drawn)	10µM*
O=C(NCc1ccccc1)c1cnc2n1CCN(CCCc1ccccc1)CC2	21%[44.1 µM]
CCNC(=O)N[C@H]1CC[C@]2(C)CCC([C@H](C)C(=O)NCc3ccccc3OC)[C@H](O)[C@H]2[C@@H]1C (stereo partly drawn)	i
CSc1ccc(CNC(=O)c2noc(-c3ccc(F)cc3)n2)cc1	24%
O=C(CCc1ccccc1)N1CCNc2cnc(Nc3cccc(C(F)(F)F)c3)nc2C1	-22%
COCCOCC(=O)N1CCCCCNC(=O)[C@@H]2CCC[C@@H]21	6%
Cc1ccc(-c2nc3ccc(Cl)cn3c2Nc2ccc3c(c2)OCCO3)s1	33%
CCc1nc(-c2c3n(c(=O)n(CC(=O)Nc4c(C)cccc4C)c2=O)CCCCC3)no1	i
